This is an account of results in PubChem BioAssay (EPA / NIEHS).

“And” between values parts separate entries of the source, which are not always exact repeats. Equal entries are not always repeated. Inconclusive results are not listed. The source made the active and inactive calls. How the source made its calls: active means hit-call score of the fitted dose curve at least 0.9, where 1 is the maximum; inconclusive means response in the unintended direction; inactive means score below 0.9.

rabbit Imidazoline 2 Central (I2C), CKB (gene 100009085), sequence (P00567 whole entry, looked up): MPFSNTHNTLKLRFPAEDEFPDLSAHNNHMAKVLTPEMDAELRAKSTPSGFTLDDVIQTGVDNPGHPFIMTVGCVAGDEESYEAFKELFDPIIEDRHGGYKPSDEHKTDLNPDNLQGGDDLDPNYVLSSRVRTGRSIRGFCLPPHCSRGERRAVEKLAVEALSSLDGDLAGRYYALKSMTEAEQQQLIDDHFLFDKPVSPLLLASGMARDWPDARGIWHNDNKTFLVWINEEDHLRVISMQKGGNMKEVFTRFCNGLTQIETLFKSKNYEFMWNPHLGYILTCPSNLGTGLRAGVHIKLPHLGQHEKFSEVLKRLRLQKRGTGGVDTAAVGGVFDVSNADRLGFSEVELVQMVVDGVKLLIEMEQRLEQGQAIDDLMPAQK

For one assay, the target named is human Protein Tyrosine Phosphatase Non-receptor Type 9 (PTPN9), PTPN9 (gene 5780) (UniProt P43378). The assay can be described thus: NVS_ENZ_hPTPN9: NovaScreen (NVS) Enzymatic Assay for human Protein Tyrosine Phosphatase Non-receptor Type 9 (PTPN9) (AID 2283209). The protocol: NVS_ENZ_hPTPN9 is a biochemical, single-readout assay that uses extracted gene-proteins from SF9 in a cell-free assay. Measurements were taken 1.33 hours after chemical dosing in a 384-well plate.NVS_ENZ_hPTPN9 is one of one assay component(s) measured or calculated from the NVS_ENZ_hPTPN9 assay. It is designed to make measurements of enzyme activity, a form of enzyme reporter, as detected with fluorescence intensity signals by Fluorescence and electrophoretic mobility shift technology.Data from the assay component NVS_ENZ_hPTPN9 was analyzed into 1 assay endpoint. This assay endpoint, NVS_ENZ_hPTPN9, was analyzed in the positive analysis fitting direction relative to DMSO as the negative control and baseline of activity. Using a type of enzyme reporter, loss-of-signal activity can be used to understand changes in the enzymatic activity as they relate to the gene PTPN9. Furthermore, this assay endpoint can be referred to as a primary readout, because this assay has produced multiple assay endpoints where this one serves a enzymatic activity function. To generalize the intended target to other relatable targets, this assay endpoint is annotated to the phosphatase intended target family, where the subfamily is non-receptor tyrosine phosphatase.
human Protein Tyrosine Phosphatase Non-receptor Type 9 (PTPN9), PTPN9 (gene 5780), sequence (P43378 whole entry, looked up): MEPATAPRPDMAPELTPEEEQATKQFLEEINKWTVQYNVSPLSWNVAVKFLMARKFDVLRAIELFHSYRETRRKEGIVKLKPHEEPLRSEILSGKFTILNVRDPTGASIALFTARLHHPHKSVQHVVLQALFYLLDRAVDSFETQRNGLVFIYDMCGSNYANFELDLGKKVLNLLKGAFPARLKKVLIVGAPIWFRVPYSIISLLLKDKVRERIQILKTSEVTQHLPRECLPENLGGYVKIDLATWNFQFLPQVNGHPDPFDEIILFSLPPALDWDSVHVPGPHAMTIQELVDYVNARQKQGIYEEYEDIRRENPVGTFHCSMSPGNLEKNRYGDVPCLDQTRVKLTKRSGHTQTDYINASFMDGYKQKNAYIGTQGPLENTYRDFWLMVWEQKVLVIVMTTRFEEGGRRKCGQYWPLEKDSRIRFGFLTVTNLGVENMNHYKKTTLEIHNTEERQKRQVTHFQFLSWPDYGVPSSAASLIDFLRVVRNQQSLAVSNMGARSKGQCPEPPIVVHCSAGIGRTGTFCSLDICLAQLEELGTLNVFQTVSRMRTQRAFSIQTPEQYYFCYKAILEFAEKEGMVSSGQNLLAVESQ
(§1) Binding assays used specific radioligands (tritiated, iodinated) with non-radioactive competitive displacement ligands in agonist or antagonist protocols (as indicated) and various reference compounds and inhibitors to titrate specific binding to receptors and transporters. Most enzyme assays (CYPs, kinases, phosphatases, proteases, HDACs) used recombinant protein and specific substrates (fluorescence mostly, some colorimetric and radioactive) and inhibitors, followed by a biochemical separation of substrate and product. All assays for the biochemical HTS were initially run in duplicate at a single concentration (10 uM for CYP450 assays and 25 uM for all others). […]
For `COc1cc(-c2ccc(N)c(OC)c2)ccc1N`, the AC50 is 40.1 µM (active).
For `CC(C)(C)CC(C)(C)c1ccc(O)cc1`, the call was inactive.
Turning to `CC(=O)[O][Hg][c]1ccccc1`, the AC50 was 17 µM (active).

The target in a further assay is human Protein Tyrosine Phosphatase Non-receptor Type 6 (PTPN6), PTPN6 (gene 5777) (UniProt P29350). The assay can be described thus: NVS_ENZ_hPTPN6: NovaScreen (NVS) Enzymatic Assay for human Protein Tyrosine Phosphatase Non-receptor Type 6 (PTPN6) (AID 2283210). The gist of the method: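 Recombinant human PTPN6 from SF9 cells, enzyme activity followed by fluorescence after mobility-shift separation of substrate and product at 1.33 h. Chemicals first tested at a single 25 uM in duplicate, then confirmed across concentration series; loss of signal relative to DMSO.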
human Protein Tyrosine Phosphatase Non-receptor Type 6 (PTPN6), PTPN6 (gene 5777), sequence (P29350 whole entry, looked up): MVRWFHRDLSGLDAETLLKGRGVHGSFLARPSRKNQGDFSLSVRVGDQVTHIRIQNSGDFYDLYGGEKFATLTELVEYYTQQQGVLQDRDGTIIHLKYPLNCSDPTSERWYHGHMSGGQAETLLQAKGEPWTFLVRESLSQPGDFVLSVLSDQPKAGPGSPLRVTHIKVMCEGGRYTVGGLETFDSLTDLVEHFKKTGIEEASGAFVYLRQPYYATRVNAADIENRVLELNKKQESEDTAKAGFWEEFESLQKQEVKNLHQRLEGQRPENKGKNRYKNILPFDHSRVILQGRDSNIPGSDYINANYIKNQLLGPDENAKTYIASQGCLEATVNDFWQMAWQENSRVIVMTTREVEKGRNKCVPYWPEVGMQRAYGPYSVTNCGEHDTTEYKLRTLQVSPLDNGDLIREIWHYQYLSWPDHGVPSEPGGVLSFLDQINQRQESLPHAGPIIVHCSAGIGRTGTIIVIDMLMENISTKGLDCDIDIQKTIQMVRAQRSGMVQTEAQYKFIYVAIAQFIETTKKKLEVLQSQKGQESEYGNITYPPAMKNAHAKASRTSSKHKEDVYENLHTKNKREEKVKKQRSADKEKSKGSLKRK
On to `O=C(O)C(Cl)(Cl)Cl`, for which the outcome was inactive.
On to `CCOP(=S)(OCC)Oc1nc(Cl)c(Cl)cc1Cl`, for which the call was inactive.
Same read-out and setting: to `CCOP(=S)(OCC)SCSP(=S)(OCC)OCC` belongs “inactive”; to `Cn1sc(Cl)cc1=O`, “inactive”.

The target of a further assay is human Vascular Endothelial Growth Factor Receptor 1 (VEGFR1), FLT1 (gene 2321) (UniProt P17948). As to the kind of experiment: NVS_ENZ_hVEGFR1: NovaScreen (NVS) Enzymatic Assay for human Vascular Endothelial Growth Factor Receptor 1 (VEGFR1) (AID 2283226). The gist of the method: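 Kinase activity of recombinant human VEGFR1 was read by fluorescence after electrophoretic separation of product from substrate, 1 h post-dosing; initial duplicate single-point testing at 25 uM, followed by concentration-series follow-up, with DMSO as baseline.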
human Vascular Endothelial Growth Factor Receptor 1 (VEGFR1), FLT1 (gene 2321), sequence (P17948 whole entry, looked up): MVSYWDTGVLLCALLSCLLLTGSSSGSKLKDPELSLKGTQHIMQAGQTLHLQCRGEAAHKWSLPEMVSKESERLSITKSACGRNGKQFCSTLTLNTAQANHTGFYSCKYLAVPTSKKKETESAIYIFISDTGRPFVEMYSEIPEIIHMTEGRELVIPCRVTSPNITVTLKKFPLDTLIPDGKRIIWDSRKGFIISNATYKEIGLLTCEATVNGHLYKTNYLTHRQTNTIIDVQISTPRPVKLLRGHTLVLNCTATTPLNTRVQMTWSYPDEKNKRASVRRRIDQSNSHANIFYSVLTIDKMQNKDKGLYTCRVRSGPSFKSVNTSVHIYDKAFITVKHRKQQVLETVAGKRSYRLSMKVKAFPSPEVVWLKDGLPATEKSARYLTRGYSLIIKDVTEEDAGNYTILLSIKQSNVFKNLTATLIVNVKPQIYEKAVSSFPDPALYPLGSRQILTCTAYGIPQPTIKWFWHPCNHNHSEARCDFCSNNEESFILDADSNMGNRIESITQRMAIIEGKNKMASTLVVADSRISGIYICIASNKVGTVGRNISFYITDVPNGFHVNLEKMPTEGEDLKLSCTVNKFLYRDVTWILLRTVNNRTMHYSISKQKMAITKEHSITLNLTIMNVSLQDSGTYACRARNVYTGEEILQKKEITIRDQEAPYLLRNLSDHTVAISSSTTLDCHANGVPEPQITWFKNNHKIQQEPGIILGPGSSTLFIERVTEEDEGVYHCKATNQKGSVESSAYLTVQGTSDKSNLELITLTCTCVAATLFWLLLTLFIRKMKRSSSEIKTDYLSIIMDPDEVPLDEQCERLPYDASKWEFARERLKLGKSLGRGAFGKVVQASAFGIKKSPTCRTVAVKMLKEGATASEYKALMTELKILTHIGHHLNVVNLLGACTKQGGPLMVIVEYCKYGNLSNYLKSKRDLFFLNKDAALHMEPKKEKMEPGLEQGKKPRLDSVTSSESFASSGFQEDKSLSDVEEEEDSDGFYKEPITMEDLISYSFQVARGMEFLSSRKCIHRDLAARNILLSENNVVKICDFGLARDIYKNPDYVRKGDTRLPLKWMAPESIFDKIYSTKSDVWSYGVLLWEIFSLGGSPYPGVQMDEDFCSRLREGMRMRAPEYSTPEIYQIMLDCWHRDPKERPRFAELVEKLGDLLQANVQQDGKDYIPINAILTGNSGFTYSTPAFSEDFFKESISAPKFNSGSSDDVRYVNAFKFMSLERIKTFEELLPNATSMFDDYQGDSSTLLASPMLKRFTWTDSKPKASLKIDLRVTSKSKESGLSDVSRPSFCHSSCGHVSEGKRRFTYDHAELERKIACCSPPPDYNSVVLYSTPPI
Turning to `Nc1ncc([N+](=O)[O-])s1`, the AC50 was 40.4 µM (active).
As for `CCOP(=S)(OCC)Oc1ccc(S(C)=O)cc1` (centres undefined), the molecule was called inactive.
Turning to `CC(=O)[O][Hg][c]1ccccc1`, the outcome was inactive.
Regarding `COP(=S)(OC)Oc1cc(Cl)c(Cl)cc1Cl`, the outcome was inactive.

The target in a further assay is rabbit Imidazoline 2 Central (I2C), CKB (gene 100009085) (UniProt P00567). As to the kind of experiment: NVS_ENZ_rabI2C: NovaScreen (NVS) Enzymatic Assay for rabbit Imidazoline 2 Central (I2C) (AID 2283228). On the procedure:
NVS_ENZ_rabI2C is a biochemical, single-readout assay that uses extracted gene-proteins from Rabbit brain membranes in a tissue-based cell-free assay. Measurements were taken 1.5 hours after chemical dosing in a 48-well plate.NVS_ENZ_rabI2C is one of one assay component(s) measured or calculated from the NVS_ENZ_rabI2C assay. It is designed to make measurements of enzyme activity, a form of enzyme reporter, as detected with scintillation counting signals by Filter-based radiodetection technology.Data from the assay component NVS_ENZ_rabI2C was analyzed into 1 assay endpoint. This assay endpoint, NVS_ENZ_rabI2C, was analyzed in the positive analysis fitting direction relative to DMSO as the negative control and baseline of activity. Using a type of enzyme reporter, loss-of-signal activity can be used to understand changes in the enzymatic activity as they relate to the gene CKB. Furthermore, this assay endpoint can be referred to as a primary readout, because this assay has produced multiple assay endpoints where this one serves a enzymatic activity function. To generalize the intended target to other relatable targets, this assay endpoint is annotated to the oxidoreductase intended target family, where the subfamily is imidazoline receptor.
as §1
For the molecule `CCN1CCC2(CC1)COc1cc3c(cc12)N(C(=O)c1ccc(-c2ccc(-c4nnc(C)o4)cc2C)cc1)CC3`, the molecule was called inactive.
As to `COc1cc(-c2ccc(N)c(OC)c2)ccc1N`, the AC50 was 10.4 µM (active) and 18.1 µM (active).
With `CCC(=O)C(CC(C)N(C)C)(c1ccccc1)c1ccccc1` (centres undefined), the AC50 was 3.37 µM (active).

Usually AC50 stands for the concentration giving half of the maximal activity seen.
